The whole screen tested about 1,400 compounds, of which about 350 (25%) were called active. Roughly 2% stayed inconclusive and do not appear here. The rule behind the calls is not given here. The list is a sample of the results. Entries with a potency or affinity are not part of this list.
experiment: C. difficile growth inhibition, confirmation, 4-point retest (AID 1224921); details: Clostridioides difficile clinical isolate growth, OD600, 24 h, stronger effect = lower value; at 30 µM unless noted;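 note: plate controls were DMSO wells for no effect and levofloxacin 16 µg/mL wells for full effect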

Max activity, inactive:
CCS(=O)(=O)Nc1ccc2c(c1)C(=O)N(C)C[C@@H](OC)[C@@H](C)CN(CC1CCCC1)[C@@H](C)CO2 -10.9% [at 0.5 µM]
Cc1ccc(-c2ccc3c(c2)O[C@@H](CN(C)Cc2cccnc2)[C@@H](C)CN([C@H](C)CO)S3(=O)=O)cc1 26.8%
CN1CCN(C(=O)C[C@@H]2C[C@@H]3c4cc(NC(=O)Cc5ccncc5)ccc4O[C@@H]3[C@H](CO)O2)CC1 13.2%
O=C(N[C@@H]1C=C[C@@H](CC(=O)N2CCOCC2)O[C@@H]1CO)c1cccc(F)c1 -15.3% [at 1.95 µM]
C[C@H](CO)N1C[C@H](C)[C@H](CN(C)C(=O)Nc2ccc(F)cc2)Oc2ncc(-c3cc4ccccc4o3)cc2C1=O 26.1%
COc1ccccc1S(=O)(=O)N[C@H]1C=C[C@@H](CC(=O)N2CCCCC2)O[C@H]1CO -12.3%
COc1ccc(CNC(=O)C[C@H]2C[C@@H]3c4cc(NC(=O)NC5CCCC5)ccc4O[C@@H]3[C@@H](CO)O2)cc1 -9.75%
CO[C@@H]1CN(C)C(=O)c2ccc(NC(=O)C3CCCC3)cc2OC[C@@H](C)NC[C@@H]1C -1.17% [at 1.95 µM]
CO[C@H]1CN(C)C(=O)c2ccc(NC(=O)C3CCCCC3)cc2OC[C@H](C)N(Cc2nccs2)C[C@H]1C 21.8% [at 8 µM]
C[C@@H]1CN([C@H](C)CO)C(=O)c2ccccc2-c2ccccc2CO[C@H]1CN(C)S(=O)(=O)c1ccsc1 29%
C[C@@H]1CN([C@H](C)CO)C(=O)Cc2cc(NS(C)(=O)=O)ccc2O[C@H]1CN(C)Cc1ccccc1 15.9%
COc1ccc(-c2ccc([C@H]3[C@H](C#N)N(C(=O)NC4CCCC4)[C@H]3CO)cc2)cc1 36.8% [at 9 µM]
CO[C@H]1CN(C)C(=O)c2cc(NC(=O)c3cccc(F)c3)ccc2OC[C@H](C)N(C(C)=O)C[C@H]1C -6.58%
Cc1nn(C)cc1NC(=O)C[C@@H]1CC[C@@H]2[C@@H](COc3ccc(NC(=O)Nc4cccc(Cl)c4)cc3C(=O)N2C)O1 10.1%
Cc1ccccc1-c1ccc2c(c1)O[C@H](CN(C)Cc1ccncc1)[C@@H](C)CN([C@H](C)CO)S2(=O)=O 13.6%
CCC(=O)Nc1ccc2c(c1)OC[C@H](C)N(CC1CCCCC1)C[C@H](C)[C@@H](OC)CN(C)C2=O 33.6%
COCC(=O)Nc1ccc2c(c1)OC[C@@H](C)N(Cc1ccccc1F)C[C@@H](C)[C@@H](OC)CN(C)C2=O -4.19%
C[C@@H]1CN([C@H](C)CO)C(=O)c2ccccc2-c2ccccc2CO[C@@H]1CN(C)C(=O)CCN(C)C -7.59% [at 2.1 µM]
C[C@@H]1CN([C@H](C)CO)C(=O)Cc2cc(NS(=O)(=O)c3ccccc3)ccc2O[C@@H]1CN(C)Cc1ccc(Cl)c(Cl)c1 30.5% [at 35 µM]
Cc1ccc(S(=O)(=O)Nc2ccc3c(c2)C(=O)N([C@@H](C)CO)C[C@H](C)[C@@H](CN(C)Cc2ccc(C(F)(F)F)cc2)OCCCC[C@@H](C)O3)cc1 32.7% [at 8 µM]
COc1ccc(S(=O)(=O)Nc2ccc3c(c2)CC(=O)N([C@@H](C)CO)C[C@H](C)[C@@H](CN(C)CC2CCCCC2)O3)cc1 52.7%
C[C@@H]1CCCCO[C@H](CN(C)Cc2ccc(C(F)(F)F)cc2)[C@@H](C)CN([C@@H](C)CO)C(=O)c2cc(NS(=O)(=O)c3ccc(Cl)cc3)ccc2O1 24% [at 8 µM]
C[C@H](CO)N1C[C@H](C)[C@H](CN(C)CC2CCCCC2)OCCCC[C@H](C)Oc2ccc(NS(=O)(=O)c3ccc(Cl)cc3)cc2C1=O 23% [at 8 µM]
Cc1ccc(S(=O)(=O)Nc2ccc3c(c2)C(=O)N([C@@H](C)CO)C[C@@H](C)[C@H](CN(C)C)OCCCC[C@H](C)O3)cc1 -4% [at 8 µM]
C[C@@H]1CN([C@@H](C)CO)C(=O)Cc2cc(NS(C)(=O)=O)ccc2O[C@H]1CN(C)CC1CCCCC1 14.3%
C[C@H]1CN([C@@H](C)CO)C(=O)Cc2cc(NS(=O)(=O)c3ccccc3)ccc2O[C@@H]1CN(C)Cc1ccc(Cl)c(Cl)c1 49.4%
O=C(C[C@H]1C[C@@H]2c3cc(NC(=O)C4CCC4)ccc3O[C@@H]2[C@@H](CO)O1)NCc1ccc2c(c1)OCO2 -8.66% [at 0.5 µM]
COc1ccccc1NC(=O)N[C@@H]1CC[C@@H](CC(=O)N2CCC(Cc3ccccc3)CC2)O[C@@H]1CO -7.56%
CCS(=O)(=O)Nc1ccc2c(c1)C(=O)N(C)C[C@@H](OC)[C@H](C)CN(C(C)=O)[C@@H](C)CO2 -11.1%
C[C@@H]1CCCCO[C@H](CN(C)Cc2ccc(C(=O)O)cc2)[C@H](C)CN([C@H](C)CO)C(=O)c2cc(NC(=O)Nc3ccc4c(c3)OCO4)ccc2O1 -16.4%
C[C@@H]1CN([C@@H](C)CO)S(=O)(=O)c2ccc(C3=CCCCC3)cc2O[C@@H]1CN(C)Cc1cccnc1 23.6%
O=C(Nc1cc(F)ccc1F)N[C@@H]1CC[C@@H](CC(=O)N2CCc3ccccc3C2)O[C@H]1CO 14.6%
CNC[C@@H]1Oc2cc(C#CCOC)ccc2S(=O)(=O)N([C@@H](C)CO)C[C@H]1C -11.1% [at 8 µM]
O=C(N[C@H]1C=C[C@H](CC(=O)N2CCc3ccccc3C2)O[C@H]1CO)C1CC1 -8.59%
C[C@H]1CN([C@@H](C)CO)S(=O)(=O)c2ccc(C#CC3CCCC3)cc2O[C@H]1CN(C)Cc1cccnc1 23.6%
O=C(C[C@@H]1C[C@@H]2c3cc(NC(=O)C4CCC4)ccc3O[C@@H]2[C@H](CO)O1)NCc1cc(F)ccc1F 4.63%
Cc1ccc(-c2ccc3c(c2)O[C@@H](CN(C)Cc2ccncc2)[C@@H](C)CN([C@H](C)CO)S3(=O)=O)cc1 -8.83% [at 8 µM]
C[C@H](CO)N1C[C@H](C)[C@H](CN(C)Cc2ccncc2)Oc2cc(C3=CCCCC3)ccc2S1(=O)=O 33%
C[C@H]1CN([C@@H](C)CO)C(=O)c2ccccc2-c2ccccc2CO[C@H]1CN(C)Cc1cccc(O)c1 7.55%
C[C@H]1CN([C@@H](C)CO)C(=O)c2ccccc2-c2ccccc2CO[C@H]1CN(C)C(=O)CCN(C)C -12.8% [at 35 µM]
C/C=C/c1ccc2c(c1)O[C@H](CN(C)C(=O)Nc1ccc(C(F)(F)F)cc1)[C@@H](C)CN([C@@H](C)CO)S2(=O)=O 32.5% [at 8 µM]
C[C@H]1CN([C@@H](C)CO)C(=O)c2cc(Br)cnc2O[C@@H]1CN(C)C(=O)c1ccccc1 -20% [at 8 µM]
COc1ccc(NC(=O)Nc2cccc3c2O[C@@H](CN(C)C(=O)NC2CCCCC2)[C@H](C)CN([C@@H](C)CO)C3=O)cc1 10.1%
C[C@@H]1CN([C@@H](C)CO)S(=O)(=O)c2ccc(C#Cc3ccccc3F)cc2O[C@H]1CN(C)CC1CCOCC1 35.2%
COc1ccccc1C#Cc1ccc2c(c1)O[C@@H](CN(C)Cc1cccnc1)[C@@H](C)CN([C@@H](C)CO)S2(=O)=O 24.6%
CC(C)NC(=O)N(C)C[C@H]1OCc2ccccc2-c2ccccc2C(=O)N([C@@H](C)CO)C[C@H]1C -14.3%
COc1cccc(C(=O)Nc2ccc3c(c2)OC[C@@H](C)N(C(=O)C2CCCC2)C[C@H](C)[C@@H](OC)CN(C)C3=O)c1 -18.8% [at 8 µM]
CC(C)CC#Cc1ccc2c(c1)O[C@H](CN(C)Cc1ccncc1)[C@@H](C)CN([C@@H](C)CO)S2(=O)=O 23.1%
C[C@H](CO)N1C[C@H](C)[C@H](CN(C)Cc2ccc3c(c2)OCO3)Oc2ncc(-c3cccc(F)c3)cc2C1=O -9.89% [at 8 µM]
N#C[C@H]1[C@H](c2ccc(-c3cccc(F)c3)cc2)[C@@H](CO)N1C(=O)NC1CCCC1 28.5%
CCCC(=O)Nc1ccc2c(c1)C(=O)N(C)C[C@@H](OC)[C@@H](C)CN(Cc1ccccc1)[C@H](C)CO2 9.23%
C[C@H]1CN([C@@H](C)CO)S(=O)(=O)c2ccc(C3=CCCCC3)cc2O[C@H]1CN(C)C(=O)c1ccncc1 14.4%
N#C[C@H]1[C@@H](c2ccc(C#Cc3ccccc3F)cc2)[C@@H](CO)N1C(=O)C1CCCCC1 -9.56%
C[C@@H]1CN([C@@H](C)CO)C(=O)Cc2cc(NC(=O)C3CC3)ccc2O[C@@H]1CN(C)Cc1ccc(-c2ccccc2)cc1 49.5%
O=C(C[C@@H]1CC[C@H]2[C@@H](COC[C@@H](O)CN2Cc2ccc(Cl)cc2)O1)NCc1ccccc1Cl -28.7% [at 1.95 µM]
O=C(C[C@H]1CC[C@@H]2[C@H](COC[C@H](O)CN2Cc2ccc(Cl)cc2)O1)NCc1ccccc1Cl 32% [at 8 µM]
COc1cccc(NC(=O)N[C@H]2CC[C@H](CC(=O)N3CCCCC3)O[C@@H]2CO)c1 17.5%
C[C@@H]1CN([C@@H](C)CO)S(=O)(=O)c2ccc(C3=CCCCC3)cc2O[C@H]1CN(C)Cc1cccnc1 15.4%

From PubChem BioAssay AID1224921 (Broad Institute, 2016)
